# Over roughly 33,000 sequences, “E-score (-0.5 to 0.5)” has its median near -0.041; the highest 2% begin near 0.37. Many of the other results were omitted from the sample, so the highest values are more common in it than they were.
# Biological target: T1, Ecm22 (UniProt Q05958)
# T1 sequence: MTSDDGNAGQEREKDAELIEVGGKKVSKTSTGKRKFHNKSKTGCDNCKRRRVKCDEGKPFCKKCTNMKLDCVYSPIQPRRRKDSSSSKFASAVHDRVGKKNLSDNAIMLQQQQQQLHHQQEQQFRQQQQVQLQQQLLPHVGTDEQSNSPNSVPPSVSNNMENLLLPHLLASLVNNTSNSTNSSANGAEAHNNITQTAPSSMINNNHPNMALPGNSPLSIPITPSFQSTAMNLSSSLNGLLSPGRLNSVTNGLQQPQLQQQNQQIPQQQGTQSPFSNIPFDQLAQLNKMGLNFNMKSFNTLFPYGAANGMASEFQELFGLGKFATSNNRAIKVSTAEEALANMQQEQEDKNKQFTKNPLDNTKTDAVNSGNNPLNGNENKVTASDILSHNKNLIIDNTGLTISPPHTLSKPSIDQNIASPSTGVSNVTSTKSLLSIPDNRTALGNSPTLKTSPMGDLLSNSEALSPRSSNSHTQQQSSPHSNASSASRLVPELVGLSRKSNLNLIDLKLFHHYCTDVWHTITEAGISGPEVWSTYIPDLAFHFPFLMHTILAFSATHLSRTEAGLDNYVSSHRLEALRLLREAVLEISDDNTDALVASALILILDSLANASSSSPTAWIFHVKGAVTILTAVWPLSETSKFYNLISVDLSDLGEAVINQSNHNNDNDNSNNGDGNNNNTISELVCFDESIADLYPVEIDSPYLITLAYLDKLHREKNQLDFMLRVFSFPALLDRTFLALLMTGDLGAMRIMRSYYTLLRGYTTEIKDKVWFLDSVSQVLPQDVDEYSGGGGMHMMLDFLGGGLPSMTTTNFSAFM
# Experiment: PBM E-score (8-mer binding enrichment) (E-score (-0.5 to 0.5)); higher = stronger / more preferred TF binding
# Conditions: protein concentration: 200 nM; construct: GST-full length
# Description: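 Universal 'all 10-mer' protein binding microarrays (Agilent AMADID 015681) probed with GST-tagged S. cerevisiae TFs (full-length or DBD) made by in vitro transcription/translation (PURExpress), about 100-200 nM. Bound TF was detected with fluorescent anti-GST. Each ungapped 8-mer (which stands for itself and its reverse complement) is scored by the PBM enrichment score (E-score), a modified Wilcoxon-Mann-Whitney statistic from -0.5 to +0.5, computed with the Universal PBM Analysis Suite. Scale: above 0.35 generally sequence-specific binding.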
row,Sequence,PBM E-score
1,AGTTACGG,0.138
2,GCCGTACA,0.371
3,ACGACGTG,0.372
4,AGTTTATC,0.0904
5,AGGTTTGC,-0.153
6,AAGAACCC,-0.0304
7,ACGACCTC,0.337
8,ACCCTACC,-0.0742
9,CGACCGCC,0.137
10,CTCTTAAC,0.0664
11,CATACGTC,0.0749
12,ACGTTCGC,0.157
13,AGTTCCCA,0.0586
14,AATCGATT,0.0191
15,AAGAACCT,-0.208
16,CGTCGTTC,0.479
17,TGGGTGAA,0.0282
18,GCGTCGTA,0.471
19,CACGGCGA,0.0797
20,GTCGCAGA,0.123
21,CAGCTAGA,-0.0476
22,GGAACGAA,0.489
23,CCGACCTA,0.0401
24,TAGTCCGA,0.123
25,CGTACATA,0.414

row,Sequence,PBM E-score
1,ATCGAGGA,0.115
2,GCCGTACC,0.441
3,ATTAAACC,-0.0934
4,AGTAGCGA,0.153
5,ATAGTATA,0.211
6,CGATCGTC,0.104
7,GTAGGTCA,-0.0922
8,CGGATCTA,0.0938
9,CCGATACG,0.326
10,CGTTCCGC,0.458
11,CCCTCGGA,0.211
12,CGGTACCA,-0.0083
13,GGCTCGGA,0.0976
14,ACTCAGTC,-0.147
15,CACTCGAA,0.0641
16,TCCTGAAA,-0.00548
17,AAATAGCT,-0.0997
18,ACAGGTCC,-0.142
19,CGGAACAA,0.168
20,AGTACACA,0.18
21,CGAAATCG,0.111
22,TAAGGATA,0.00857
23,ATGGACAT,-0.107
24,AACACAAT,-0.00044
25,GCGAGAGC,0.182

row,Sequence,PBM E-score
1,CGAGCACA,0.225
2,CGTATACC,0.469
3,CGTACAGC,0.427
4,CCATATCC,-0.0494
5,ACCGACGG,0.196
6,AGTCGTAA,0.395
7,CCGAGTAC,0.24
8,GGTTGGAC,-0.241
9,CAGGACCG,-0.0291
10,CCGAGGAC,0.207
11,ATTCGTAC,0.468
12,AAAAACGG,0.13
13,CCTCCTTA,0.032
14,CGTGCGCA,-0.0738
15,ACACGATA,0.152
16,GGCTACGA,0.424
17,ACCGAAAG,0.0863
18,CGCAACGA,0.448
19,CCTCGTCC,-0.238
20,CACGAATC,0.0959
21,GTAGCAAA,0.0111
22,AATTACGA,0.361
23,ACTAAACG,0.457
24,GCGTATTA,0.031
25,CATCAGAG,-0.126

row,Sequence,PBM E-score
1,GGATGGTA,-0.0324
2,AGAAACGC,-0.0375
3,AAGTTGGT,0.0141
4,AGTACGGC,0.339
5,GACGAGAC,0.029
6,AGTACCGA,0.0799
7,AACGAAAA,0.364
8,CACTCGGA,0.198
9,AGTGTACA,-0.0734
10,CTTACGCC,0.0486
11,TACGAATA,0.43
12,AGTTTAAG,-0.127
13,CCTCGTAA,0.446
14,ACCGTATA,0.459
15,ATGCAGAC,-0.0112
16,GATACGCC,0.162
17,AGCCTAAC,-0.0712
18,CCCGGCAC,-0.159
19,TCCGCCAA,-0.121
20,ATAGGATC,-0.135
21,ACATCTAT,0.0869
22,CCGTCTTC,-0.175
23,AGACCAGC,-0.283
24,AACATCGT,0.264
25,ACCGACCT,0.0975

row,Sequence,PBM E-score
1,GTTGCTCA,0.108
2,TCCGTAAA,0.332
3,CTGTCGTA,0.453
4,ACGAACAA,0.38
5,GTGTACTA,0.207
6,TCATACGA,0.463
7,TAGGACCA,-0.185
8,ACATTCGG,0.0251
9,ACCCCCTC,-0.274
10,CCTCGCTC,0.372
11,AGCCCTGG,-0.233
12,AGTATTTA,-0.0192
13,CATTTACC,-0.0682
14,GTGAACAA,0.198
15,TCGGGTCA,0.241
16,ACGGTTGA,0.0702
17,GTTGACCA,-0.16
18,CTCGCTGA,-0.0623
19,ATATCAAG,0.0598
20,CCTATAGC,-0.248
21,ACTCCAAC,-0.175
22,GGACGAAC,0.111
23,CGGCGAAA,0.0597
24,CCGTTTAA,0.441
25,AGCCCAGG,-0.341

row,Sequence,PBM E-score
1,GCAAACGA,0.433
2,CCGAGCCG,0.227
3,TAGTACCA,-0.124
4,ATCGTAAG,0.308
5,TCGTTAAA,0.44
6,AGATACGA,0.47
7,AGTTCGTG,0.189
8,ACTAAGGA,0.1
9,CCGAACAA,0.127
10,CGCAGAAG,0.00639
11,CGGATACA,0.162
12,AACGAAAT,0.4
13,CGATCAGC,0.09
14,ACGAGGGG,0.365
15,GGTACACA,-0.126
16,AGCGTACA,0.179
17,GGACGGAA,-0.0866
18,TCGATCAA,0.0228
19,ACGAGGCT,0.382
20,AAACGAGG,0.476
21,CTTCGTAC,0.477
22,CCGAGATA,0.186
23,GAAGTGTC,-0.055
24,AATTTTGA,0.0335
25,AGAGAGCT,-0.169

row,Sequence,PBM E-score
1,GACGAATA,0.0261
2,CACGAGGA,0.196
3,CCCATTAC,-0.101
4,GACGTAAC,-0.079
5,AATCTCGT,0.386
6,CCGACGTC,0.138
7,CCTAGAAG,-0.187
8,AAACGACA,0.467
9,GCGTTTAA,0.28
10,AACTGCGG,0.0437
11,CGCATACC,0.16
12,AGTATGGC,-0.0838
13,GACGCCCC,-0.0249
14,ATCTTTTA,0.0457
15,ACGAGCCT,0.407
16,TTCCACAA,-0.0103
17,GGTCGTGA,-0.0346
18,CCATCTCG,0.105
19,ACCGTATC,0.346
20,ACGACGAT,0.325
21,GGTTGTCA,-0.195
22,AGGGACAC,-0.0536
